# Laboratory results as given in paper PMC5540273 (PLoS ONE, 2017).
# System: CAMK1D
# Settings: concentration: 1 μM, replicates: in singlicate; n = 1
# 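Also: KINOMEscan kinase panel screen.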
row,SMILES,%Inh
1,COc1cccc2c(-c3ccncc3)c(-c3ccc(F)cc3)nn12 [GW468513],0%
2,COc1cccc(NC(=O)NCCNc2ccnc(Nc3ccc(F)cc3)n2)c1 [GSK1379879],8%
3,Cn1cc(-c2ccc3c(c2)CCN3C(=O)Cc2cc(F)cc(F)c2F)c2c(N)ncnc21 [GSK2634140],28%
4,CN(C)CCOc1ccc(-c2cc(-c3ccc(Cl)c(O)c3)c(-c3ccncc3)[nH]2)cc1.Cl.Cl [SB-684387],23%

# System: CAMK1G
# Settings: concentration: 1 μM, replicates: in singlicate; n = 1
row,SMILES,%Inh
1,COc1cc(Nc2nccc(N3CCC(NS(=O)(=O)c4ccc(NC(C)=O)cc4)CC3)n2)cc(OC)c1OC [GSK1379825],5%
2,Cc1cc(-c2ccnc(Nc3cccc(C#N)c3)n2)cc(C)c1O [GSK1440913],22%
3,Cc1ccc(C)c(NC(=O)Nc2ccc(C)c(-c3ccc(C(=O)Nc4ccncc4)cc3)c2)c1 [GSK1398473],0%
4,CN(C)CCNS(=O)(=O)c1ccc(-c2ccnc3[nH]ccc23)cc1 [GSK977620],8%
5,O=C(Nc1n[nH]c2nc(-c3cccc(O)c3)ccc12)C1CC1 [SB-711805],0%
6,COc1cccc(C2=C(Nc3cccc(O)c3)C(=O)NC2=O)c1 [SB-390771],0%
7,CSc1ccc(NC2=C(c3ccc(Cl)cc3)C(=O)NC2=O)cc1 [SB-317658],0%
8,Cc1ccc(O)cc1Nc1ccnc2cc(-c3ccc(CN4CCCCC4)o3)ccc12 [GW557777],6%
9,Fc1cc(Cl)ccc1Nc1ccnc2cc(-c3ccc(CN4CCOCC4)o3)ccc12 [GW560109],0%
10,COC(=O)Nc1nc2ccc(Oc3ccc(NC(=O)Nc4cc(C(F)(F)F)ccc4F)cc3)cc2[nH]1.Cl [GW654607],0%
11,CN(c1ccc(NC(=O)N2CCN(CCCN3CCOCC3)CC2)cc1)c1ccnc(Nc2ccc(CS(C)(=O)=O)cc2)n1.Cl [GW830899],0%
12,CCn1c(-c2nonc2N)nc2c(-c3ccccc3)ncc(OCCCN)c21.O=C(O)C(F)(F)F.O=C(O)C(F)(F)F [GSK260205],4%
13,COc1cc(Nc2nccc(N3CCC(NC(=O)Nc4ccc5c(c4)OCO5)C3)n2)cc(OC)c1OC (centres unmarked) [GSK1379766],9%
14,Cc1ccc(NC(=O)c2ccnc(N3CCCCC3)c2)cc1-c1ccc(C(=O)NCC2CC2)cc1 [GW775610],0%
15,COC(=O)Nc1nc2ccc(Oc3ccc(CC(=O)Nc4cc(C(F)(F)F)ccc4F)cc3)cc2[nH]1 [GW680903],0%
16,COc1ccc(NC(=O)c2ccoc2)cc1-c1ccc(C(=O)NCC2CC2)cc1 [GW810437],9%
17,Cc1cccc(Nc2nc(NCCN)ncc2C(N)=O)c1 [GSK1292139],23%
18,Cl.N#CCc1ccc(Nc2nccc(Nc3ccc(Oc4ccccc4)cc3)n2)cc1 [GW639905],0%
19,Fc1cc(Cl)ccc1Nc1ccnc2cc(-c3ccc(CN4CCSCC4)o3)ccc12 [GW560106],0%

row,SMILES,%Inh
1,NCCC(NC(=O)c1cc(Br)c(-c2ccnc3[nH]ccc23)s1)c1ccccc1.O=C(O)C(F)(F)F.O=C(O)C(F)(F)F (centres unmarked) [GSK1307810],21%
2,O=C(O)C(F)(F)F.O=c1[nH]ccc2nc(N[C@@H]3CCNC3)nc(Nc3ccc4c(c3)S(=O)(=O)CC4)c12 [GSK2181306],82%
3,Cc1ccccc1CC(=O)N1CCc2cc(-c3cn(C)c4ncnc(N)c34)ccc21 [GSK2603346],19%
4,CCNC(=O)/C=C/c1n[nH]c2cc(Sc3ccccc3C(=O)NC)ccc12,20%
5,Nc1ncc(-c2ccc3nccc(-c4ccncc4)c3c2)cc1S(=O)(=O)N1CCCCC1 [GSK1693850],2%
6,CS(=O)(=O)c1cccc(CNc2nc(Nc3ccc4c(c3)CCC(=O)N4)ncc2C(F)(F)F)c1,0%
7,COc1ccc(C)c(Nc2ccnc(Nc3ccc(-c4cnc[nH]4)cc3)n2)c1.Cl [GW784041],8%
8,O=C(O)C(F)(F)F.O=c1[nH]ccc2nc(N[C@@H]3CCNC3)nc(Nc3cc(Cl)cc(Cl)c3)c12 [GSK2188764],72%
9,Cl.Cl.NC(CNC(=O)c1cc(Br)c(-c2ccnc3[nH]ccc23)s1)c1ccccc1 (centres unmarked) [GSK1322949],27%
10,COC(=O)Nc1nc2cc(Oc3ccc(NC(=O)Nc4cccc(SC)c4)cc3)ccc2[nH]1.Cl [GW697999],0%
11,CCOc1nccc(-c2c(-c3ccc(F)cc3)ncn2C2CCNCC2)n1 [SB-249175],1%
12,Cl.Cl.NCC(NC(=O)c1cc(-c2cccnc2)c(-c2ccnc3[nH]ccc23)s1)c1ccccc1 (centres unmarked) [GSK1323434],3%
13,Nc1ncnc2scc(-c3ccc(NC(=O)Cc4cc(F)ccc4F)cc3)c12.O=C(O)C(F)(F)F [SB-731254-M],15%
14,Cn1cc(-c2ccc3c(c2)CCN3C(=O)Cc2cc(F)cc(C(F)(F)F)c2)c2c(N)ncnc21 [GSK2635225],0%
15,COc1cccc2c(-c3ccncc3)c(-c3ccc(F)cc3)nn12 [GW468513],1%
16,COc1cccc(NC(=O)NCCNc2ccnc(Nc3ccc(F)cc3)n2)c1 [GSK1379879],0%
17,Cn1cc(-c2ccc3c(c2)CCN3C(=O)Cc2cc(F)cc(F)c2F)c2c(N)ncnc21 [GSK2634140],0%
18,CN(C)CCOc1ccc(-c2cc(-c3ccc(Cl)c(O)c3)c(-c3ccncc3)[nH]2)cc1.Cl.Cl [SB-684387],0%
